HepG2 viability – counter-screen for TGF-b inhibitors: cytotoxicity in HepG2 cells; Potency, µM (highest dose often 46.1 µM), without a hit: at the top dose activity change, negative = cytotoxicity, hits mostly cytotoxic; HepG2 CAGA-GFP viability, ATP luminescence, 18 h; AID 588856; 410,000 tested, 0.76% active
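CellTiter-Glo luminescence gave cytotoxicity after 18 hours at 37 degrees C. The cells were HepG2 CAGA-GFP in 1% FBS DMEM, stimulated with 500 pg/mL TGF-beta after compound addition. %Activity was normalised to no-cell wells (complete cell-killing) and DMSO (no toxicity), and curves were fitted and classified.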
ATXN viability – reduces viability in counter-screen for ATXN expression inhibitors. S2 cells (HEK-293 line with an ATXN2-luciferase reporter) viability, CellTiter-Fluor protease fluorescence, 24 h. Potency, µM (doses to about 56.7 µM), usual class: cytotoxic. 400,000 tested, 0.49% active; also: nearly all actives have a fitted effect of over 40% in size
TGFb SMAD3 inh – TGF-b pathway inhibition; HepG2 CAGA-GFP TGF-b/SMAD3 reporter, GFP fluorescence, 18 h; TGF-beta stimulated, 500 pg/mL final; Potency, µM (titrated, usually from 46.1 µM), without a hit: top-dose activity, negative = inhibition, most hits filed as inhibitors; 410,000 tested, 1.2% active; AID 588855; also: % is scaled to controls: 0 for no effect and ±100 for the full control effect; nearly all actives have a fitted effect of over 65% in size
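Inhibition of TGF-beta-driven CAGA-GFP reporter expression in HEPG2 cells is measured by cellular GFP fluorescence after 18 h stimulation with 500 pg/mL recombinant TGF-beta in 1% FBS medium at 37 degrees C.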
ATXN2 expr inh – ATXN2 expression inhibition; HEK-293 ATXN2-luciferase reporter, luminescence, 24 h; Potency, µM (series often up to 57 µM), without a hit: at the top dose activity change, negative = inhibition, usual class: inhibitors; 360,000 tested, 0.72% active; AID 1745845; also: % is scaled to controls: 0 for no effect and ±100 for the full control effect; nearly all actives have a fitted effect of over 55% in size
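qHTS (up to 57 uM final) was run with 24 h compound exposure of reporter cells at 37 °C. Each well was multiplexed: SteadyGlo luminescence measured ATXN2-luciferase expression after a fluorogenic Gly-Phe-AFC viability readout (25 uM final).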
RORgamma inh – inhibitors of mouse ROR gamma transcriptional activity; P51450; Potency, µM (top dose mostly 53.6 µM), for the others: at the top dose activity change, negative = inhibition, most hits filed as inhibitors; Drosophila S2 Gal4-RORgamma UAS-luciferase reporter, 20 h; 310,000 tested, 5.4% active; also: % is scaled to controls: 0 for no effect and ±100 for the full control effect; nearly all actives have a fitted effect of over 60% in size
Target sequence (P51450 whole entry, looked up, the tested form may be a part): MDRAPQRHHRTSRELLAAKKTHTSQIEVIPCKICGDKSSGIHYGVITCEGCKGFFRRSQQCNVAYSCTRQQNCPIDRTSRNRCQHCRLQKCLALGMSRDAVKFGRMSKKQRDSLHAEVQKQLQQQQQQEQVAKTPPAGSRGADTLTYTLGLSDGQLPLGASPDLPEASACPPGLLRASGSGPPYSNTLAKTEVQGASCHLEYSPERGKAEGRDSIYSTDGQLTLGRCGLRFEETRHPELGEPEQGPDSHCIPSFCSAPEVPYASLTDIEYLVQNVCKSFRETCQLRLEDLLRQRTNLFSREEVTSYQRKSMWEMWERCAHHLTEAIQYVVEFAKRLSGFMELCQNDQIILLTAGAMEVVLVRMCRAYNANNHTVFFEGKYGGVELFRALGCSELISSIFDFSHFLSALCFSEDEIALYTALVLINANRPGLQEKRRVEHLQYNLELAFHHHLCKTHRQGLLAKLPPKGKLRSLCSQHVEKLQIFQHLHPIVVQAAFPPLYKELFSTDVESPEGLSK
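Stably transfected Drosophila Schneider cells are the test system, with ROR gamma fused to Gal4 and luciferase under UAS control; luminescence is read after 20 hr of 700 uM copper sulfate induction at ambient temperature.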
Gal4-VP16 FLuc – counter-screen for ROR gamma inhibitors: Gal4-VP16 reporter; Drosophila S2 Gal4-VP16 UAS-luciferase, luminescence, 20 h; Potency, µM (top dose mostly 53.6 µM), for the others: at the highest dose activity, negative = inhibition, most hits filed as inhibitors; 310,000 tested, 3.5% active;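 also: Gal4-VP16 expression switched on by copper sulfate through the metallothionein promoter; % is scaled to controls: 0 for no effect and ±100 for the full control effect; nearly all actives have a fitted effect of over 50% in size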
* = called active by the depositor; [ ] = another dose, or the depositor's remark. Hits are enriched below; roughly 6.1% of the tested compounds scored in any of these assays. Calls follow the shape of the dose curve; as a rule, active = well fitted curve in the direction sought with a large enough effect; inconclusive = small, poorly fitted or top-dose-only effect, or another doubt; inactive = no such curve, though single readings can be large; an effect the other way counts as inactive or inconclusive. Potency is read from the fitted curve at half-maximal effect.

`COc1ccc(-n2c(=S)[nH]c3cc(C(=O)O)ccc3c2=O)cc1` gave HepG2 viability -7%, ATXN viability inactive, TGFb SMAD3 inh 3%, ATXN2 expr inh 0%, RORgamma inh 2% and Gal4-VP16 FLuc 0%.
O=C(Nc1ccccn1)C1(c2ccccc2)CCCC1 was read as HepG2 viability -14%, ATXN viability inactive, TGFb SMAD3 inh 8%, ATXN2 expr inh 14%, RORgamma inh -12% and Gal4-VP16 FLuc 20µM*.
`COc1ccc(NC(=O)N2CCN(c3nc(-c4cccc(OC)c4)cs3)CC2)cc1` gave HepG2 viability -26%, ATXN viability inconclusive, TGFb SMAD3 inh -8%, ATXN2 expr inh 22µM*, RORgamma inh inconclusive and Gal4-VP16 FLuc 0%.
Screening COc1ccc([C@@H](C)C(=O)c2ccc(O)cc2O)cc1 returned RORgamma inh -4% and Gal4-VP16 FLuc 0%.
`Cc1ccccc1C(=O)Nc1ccc(C(=O)N/N=C/c2ccccn2)cc1` gave HepG2 viability -17%, ATXN viability inactive, TGFb SMAD3 inh 4%, ATXN2 expr inh 2%, RORgamma inh -13% and Gal4-VP16 FLuc -10%.
`COc1ccc(CN2C(=O)C(NC(=O)c3ccccc3OC)(C(F)(F)F)N=C2c2ccccc2)cc1` (stereo not given) gave HepG2 viability -21%, ATXN viability inactive, TGFb SMAD3 inh inconclusive and ATXN2 expr inh 4%.
Cc1ccc(OCCCC(=O)Nc2nc3ccccc3[nH]2)cc1 was read as HepG2 viability -13%, ATXN viability inactive, TGFb SMAD3 inh 12%, ATXN2 expr inh -17%, RORgamma inh 6.3µM* and Gal4-VP16 FLuc -5%.
NC(=S)N=Nc1c(O)n(Cc2ccc(F)cc2)c2ccccc12 was read as HepG2 viability -25%, ATXN viability inconclusive, TGFb SMAD3 inh -10%, ATXN2 expr inh inconclusive, RORgamma inh 1.3µM* and Gal4-VP16 FLuc 1.3µM*.
`CNC(=S)N/N=C/c1ccco1` gave HepG2 viability -8%, ATXN viability inactive, TGFb SMAD3 inh -12%, ATXN2 expr inh 1%, RORgamma inh 2.5µM* and Gal4-VP16 FLuc 5.6µM*.
`FC(F)(F)c1ccc(-c2nc3ccccc3s2)cc1` gave HepG2 viability -24%, ATXN viability inactive, TGFb SMAD3 inh inconclusive and ATXN2 expr inh 20%.
CCC1CC=CC2C1C(=O)N(Cc1ccccc1)C2c1ccc(C(F)(F)F)cc1 (stereo not given) was read as HepG2 viability -30%, TGFb SMAD3 inh inconclusive, RORgamma inh 23% and Gal4-VP16 FLuc inconclusive.
COc1ccc(/C=C/C(=O)NC(=S)Nc2ccccc2)cc1OC was read as HepG2 viability -6%, ATXN viability inactive, TGFb SMAD3 inh -6%, ATXN2 expr inh -27%, RORgamma inh 10µM* and Gal4-VP16 FLuc inconclusive.
For S=C1NC(c2ccccc2)=CC(c2ccccc2)N1 (stereo not given) the results were HepG2 viability -3%, ATXN viability inactive, TGFb SMAD3 inh -1%, ATXN2 expr inh -5%, RORgamma inh 3.5µM* and Gal4-VP16 FLuc 11µM*.
Screening CCc1nc2ccccc2n1CCC(C)C returned HepG2 viability -22%, ATXN viability inactive, TGFb SMAD3 inh inconclusive, ATXN2 expr inh 2%, RORgamma inh 10µM* and Gal4-VP16 FLuc 13µM*.
For O=C(O)c1cccnc1Nc1cccc(C(F)(F)F)c1 the results were HepG2 viability 3%, ATXN viability inactive, TGFb SMAD3 inh 10%, ATXN2 expr inh 14%, RORgamma inh inconclusive and Gal4-VP16 FLuc -1%.
Screening C=CC[C@@H]1C=C[C@@H](O/N=C\[C@@H](OC)[C@H](C)/C=C\CC(=O)OC)[C@@H](CO)O1 returned RORgamma inh 1%[10 µM] and Gal4-VP16 FLuc 2%[10 µM].
`C=CCN(CC=C)Cc1nc(N)nc(Nc2ccccc2C)n1` gave HepG2 viability -23%, ATXN viability inactive, TGFb SMAD3 inh 2%, ATXN2 expr inh -8%, RORgamma inh 13µM* and Gal4-VP16 FLuc -8%.
For O=C(CNC(=S)NC(=O)c1cccc([N+](=O)[O-])c1)c1ccccc1 the results were HepG2 viability -37%, ATXN viability inactive, TGFb SMAD3 inh -15%, ATXN2 expr inh -30%[11.3 µM], RORgamma inh 7.1µM* and Gal4-VP16 FLuc 13µM*.
CC(C)CC(NC(=O)c1ccc(Cl)cc1)C(=O)OCC(=O)c1ccc2c(c1)NC(=O)CO2 (stereo not given) was read as HepG2 viability 3.2µM*, ATXN viability 22µM*, TGFb SMAD3 inh 11µM*, ATXN2 expr inh 25µM*, RORgamma inh 11µM* and Gal4-VP16 FLuc 7.1µM*.
`O=C(Nc1nccs1)c1cccc(N2C(=O)c3cccc4c([N+](=O)[O-])ccc(c34)C2=O)c1` gave HepG2 viability -9%, ATXN viability inconclusive, TGFb SMAD3 inh -26%, ATXN2 expr inh inconclusive, RORgamma inh 7.1µM* and Gal4-VP16 FLuc 7.1µM*.
`CC1CCN(C(=O)c2ccc3c(c2)C(=O)c2ccccc2-3)CC1` gave HepG2 viability 1% and TGFb SMAD3 inh -5%.
For S=C(NCCc1cccc(Cl)c1)NC1CCCCC1 the results were HepG2 viability -54%, ATXN viability inactive, TGFb SMAD3 inh -21%, ATXN2 expr inh 3%, RORgamma inh 4.5µM* and Gal4-VP16 FLuc 5.6µM*.
CCC1(C)Cc2ccccc2-c2nc(NCCO)[nH]c(=O)c21 (stereo not given) was read as HepG2 viability -17%, ATXN viability inactive, TGFb SMAD3 inh 32%, ATXN2 expr inh 1%, RORgamma inh -23% and Gal4-VP16 FLuc -9%.
Screening O=c1c2ccccc2oc2ccc(-c3ccoc3)cc12 returned HepG2 viability -16% and TGFb SMAD3 inh inconclusive.
CCCCNC(=O)c1cccc2c(=O)c(C)c(-c3ccccc3)oc12 was read as HepG2 viability 11%, ATXN viability inactive, TGFb SMAD3 inh -5%, ATXN2 expr inh -18%, RORgamma inh inconclusive and Gal4-VP16 FLuc 17%.
COc1ccc(Cc2nc3ccc(C(=O)NCc4cc(Br)ccc4OC)cc3o2)cc1 was read as HepG2 viability -15% and TGFb SMAD3 inh 0%.
`COCCN(CCOC)c1nc(C)nc2c1nc(-c1ccccc1)n2CCCN1CCCCC1C` (stereo not given) gave RORgamma inh -6% and Gal4-VP16 FLuc -3%.
Screening Cc1ccsc1/C=N/NC(=S)NCc1ccccc1 returned HepG2 viability -5%, ATXN viability inactive, TGFb SMAD3 inh 5%, ATXN2 expr inh 19%, RORgamma inh 0.022µM* and Gal4-VP16 FLuc -76%.
O=c1c2c(nc3cc(-c4cccc(Cl)c4)[nH]n13)CCC2 was read as HepG2 viability -15%, ATXN viability inactive, TGFb SMAD3 inh -15%, ATXN2 expr inh -17%, RORgamma inh inconclusive and Gal4-VP16 FLuc -26%.

High-throughput results: PubChem BioAssay, National Center for Advancing Translational Sciences (NCATS)
